Measured values as given in PMC7862700, “An all-to-all approach to the identification of sequence-specific readers for epigenetic DNA modifications on cytosine”.

Assays:
Assay in all cases: DAPPL (digital affinity profiling via proximity ligation, sequencing); 10 mM Tris-HCl pH 7.5, 50 mM NaCl, 1 mM DTT, 4% glycerol, room temperature, 30 min; GST-TFs on glutathione beads, 16-mer random dsDNA library, 0.1% formaldehyde crosslink after washing; high values mean tight binding
Conditions in all cases: protein: recombinant; tags: N-terminal GST; dsDNA, one strand shown
FLI1 = target: T1, FLI1 (Homo sapiens, UniProt Q01543 1-452)
T1 sequence: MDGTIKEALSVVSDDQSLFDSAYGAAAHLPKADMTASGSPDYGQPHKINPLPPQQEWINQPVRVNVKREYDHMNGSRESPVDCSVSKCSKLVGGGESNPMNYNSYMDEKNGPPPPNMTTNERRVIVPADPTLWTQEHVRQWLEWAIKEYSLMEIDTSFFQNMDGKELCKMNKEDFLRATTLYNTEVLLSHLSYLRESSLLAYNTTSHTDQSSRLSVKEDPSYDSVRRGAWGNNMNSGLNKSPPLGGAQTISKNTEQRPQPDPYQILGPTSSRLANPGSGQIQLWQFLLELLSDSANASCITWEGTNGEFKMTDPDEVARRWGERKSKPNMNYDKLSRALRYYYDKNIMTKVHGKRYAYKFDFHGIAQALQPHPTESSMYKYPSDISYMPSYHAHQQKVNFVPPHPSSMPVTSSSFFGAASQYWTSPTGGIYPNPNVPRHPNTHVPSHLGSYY
Method in brief: (§1)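 Sequencing on an Illumina NextSeq500 followed washing, crosslinking with 0.1% formaldehyde, proximity ligation (BsaI/T4 ligase, 1 h, 37 °C) and PCR amplification of pools that had been incubated for 30 min at room temperature with 200 nmole of a random double-stranded 16-mer DNA library in Tris/NaCl/DTT/glycerol buffer. Each pool held DNA-barcoded human transcription factors, expressed in yeast as GST fusions and captured on glutathione beads, plus a tag-only sample. Binding signal is a hexamer's read frequency for a factor divided by its frequency in the tag-only sample.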

ELK1 = target: T2, ELK1 (Homo sapiens, UniProt P19419 1-428)
T2 sequence: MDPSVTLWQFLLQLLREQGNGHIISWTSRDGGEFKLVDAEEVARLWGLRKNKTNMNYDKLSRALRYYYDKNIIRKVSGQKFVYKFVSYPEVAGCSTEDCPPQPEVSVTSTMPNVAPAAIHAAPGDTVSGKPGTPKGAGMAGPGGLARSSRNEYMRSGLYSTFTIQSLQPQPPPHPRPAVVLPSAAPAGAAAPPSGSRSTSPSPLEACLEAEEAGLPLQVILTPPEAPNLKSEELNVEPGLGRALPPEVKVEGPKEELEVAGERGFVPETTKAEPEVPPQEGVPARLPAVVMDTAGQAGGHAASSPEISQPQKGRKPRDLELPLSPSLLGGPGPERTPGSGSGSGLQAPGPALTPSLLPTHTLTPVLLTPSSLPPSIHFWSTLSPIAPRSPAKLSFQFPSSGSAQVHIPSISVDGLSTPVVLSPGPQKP
Method in brief: as §1

GABPA = target: T3, GABPA (Homo sapiens, UniProt Q06546 1-454)
T3 sequence: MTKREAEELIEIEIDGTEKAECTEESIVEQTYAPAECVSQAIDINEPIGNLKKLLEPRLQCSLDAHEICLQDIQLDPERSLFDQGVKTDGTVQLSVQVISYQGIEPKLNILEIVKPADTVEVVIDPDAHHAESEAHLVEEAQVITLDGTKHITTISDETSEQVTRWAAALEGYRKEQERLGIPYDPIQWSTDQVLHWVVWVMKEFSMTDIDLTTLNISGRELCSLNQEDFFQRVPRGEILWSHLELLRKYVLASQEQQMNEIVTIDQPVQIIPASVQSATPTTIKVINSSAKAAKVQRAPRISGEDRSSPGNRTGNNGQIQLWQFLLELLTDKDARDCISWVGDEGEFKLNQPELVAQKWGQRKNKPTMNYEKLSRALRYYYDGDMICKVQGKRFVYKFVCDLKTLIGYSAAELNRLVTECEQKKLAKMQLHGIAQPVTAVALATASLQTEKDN
Method in brief: as §1

ERG = target: T4, ERG (Homo sapiens, UniProt P11308 1-479)
T4 sequence: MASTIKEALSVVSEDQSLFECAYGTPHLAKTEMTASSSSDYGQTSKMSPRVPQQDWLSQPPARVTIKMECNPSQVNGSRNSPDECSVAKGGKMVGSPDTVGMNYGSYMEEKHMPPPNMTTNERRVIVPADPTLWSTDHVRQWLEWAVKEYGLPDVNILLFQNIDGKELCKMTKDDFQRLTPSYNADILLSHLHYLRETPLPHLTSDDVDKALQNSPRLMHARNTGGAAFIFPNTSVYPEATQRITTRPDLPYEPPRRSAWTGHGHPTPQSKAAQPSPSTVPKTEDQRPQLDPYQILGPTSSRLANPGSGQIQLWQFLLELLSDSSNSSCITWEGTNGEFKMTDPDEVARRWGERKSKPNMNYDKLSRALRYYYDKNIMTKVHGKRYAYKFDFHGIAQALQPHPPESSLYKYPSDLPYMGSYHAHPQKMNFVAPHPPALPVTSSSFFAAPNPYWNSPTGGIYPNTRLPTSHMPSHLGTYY
Method in brief: as §1

ELF1 = ELF1 (Homo sapiens, UniProt P32519 1-619)
Method in brief: as §1

EHF = target: T5, EHF (Homo sapiens, UniProt Q9NZC4 1-300)
T5 sequence: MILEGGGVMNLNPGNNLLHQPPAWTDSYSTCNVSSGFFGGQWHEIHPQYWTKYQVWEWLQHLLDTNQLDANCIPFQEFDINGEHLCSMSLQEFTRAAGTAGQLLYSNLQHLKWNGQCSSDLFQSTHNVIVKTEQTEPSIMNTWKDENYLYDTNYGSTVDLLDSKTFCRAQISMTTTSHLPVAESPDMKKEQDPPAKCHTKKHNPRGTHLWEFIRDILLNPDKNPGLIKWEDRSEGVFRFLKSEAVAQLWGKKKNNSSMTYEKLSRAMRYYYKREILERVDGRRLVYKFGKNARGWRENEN
Method in brief: as §1

SPI1 = SPI1 (Homo sapiens, UniProt P17947 1-270)
Method in brief: as §1

SPIB = SPIB (Homo sapiens, UniProt Q01892 1-262)
Method in brief: as §1

ELK3 = target: T6, ELK3 (Homo sapiens, UniProt P41970 1-407)
T6 sequence: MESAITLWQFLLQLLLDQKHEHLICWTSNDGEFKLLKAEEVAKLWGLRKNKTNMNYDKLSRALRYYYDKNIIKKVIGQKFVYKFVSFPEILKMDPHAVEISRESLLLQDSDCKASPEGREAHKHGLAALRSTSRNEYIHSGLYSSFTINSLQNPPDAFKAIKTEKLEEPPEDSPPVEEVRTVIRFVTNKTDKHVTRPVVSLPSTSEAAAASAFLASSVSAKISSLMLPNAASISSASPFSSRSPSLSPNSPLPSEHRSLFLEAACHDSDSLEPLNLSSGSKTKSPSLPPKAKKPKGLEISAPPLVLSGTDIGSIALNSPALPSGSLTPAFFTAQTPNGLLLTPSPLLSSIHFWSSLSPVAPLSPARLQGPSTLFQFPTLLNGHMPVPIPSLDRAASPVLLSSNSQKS
Method in brief: as §1

FEV = target: T7, FEV (Homo sapiens, UniProt Q99581 1-238)
T7 sequence: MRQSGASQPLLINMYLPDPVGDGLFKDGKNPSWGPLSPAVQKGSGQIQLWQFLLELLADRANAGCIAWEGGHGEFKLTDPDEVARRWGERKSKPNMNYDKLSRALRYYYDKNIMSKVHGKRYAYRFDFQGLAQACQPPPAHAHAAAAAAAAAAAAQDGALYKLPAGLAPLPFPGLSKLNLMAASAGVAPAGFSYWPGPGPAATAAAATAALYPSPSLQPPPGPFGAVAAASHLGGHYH
Method in brief: as §1

ETV5 = ETV5 (Homo sapiens, UniProt P41161 1-510)
Method in brief: as §1

SPIC = target: T8, SPIC (Homo sapiens, UniProt Q8N5J4 1-248)
T8 sequence: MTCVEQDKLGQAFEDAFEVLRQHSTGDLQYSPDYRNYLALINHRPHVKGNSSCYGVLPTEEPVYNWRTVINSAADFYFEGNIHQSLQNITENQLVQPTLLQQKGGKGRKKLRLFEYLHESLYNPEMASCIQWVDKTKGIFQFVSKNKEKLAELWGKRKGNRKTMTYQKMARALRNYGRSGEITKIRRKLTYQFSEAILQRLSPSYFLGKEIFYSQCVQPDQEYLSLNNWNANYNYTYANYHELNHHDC
Method in brief: as §1

ELF4 = ELF4 (Homo sapiens, UniProt Q99607 1-663)
Method in brief: as §1

ELK4 = target: T9, ELK4 (Homo sapiens, UniProt P28324-2 1-405)
T9 sequence: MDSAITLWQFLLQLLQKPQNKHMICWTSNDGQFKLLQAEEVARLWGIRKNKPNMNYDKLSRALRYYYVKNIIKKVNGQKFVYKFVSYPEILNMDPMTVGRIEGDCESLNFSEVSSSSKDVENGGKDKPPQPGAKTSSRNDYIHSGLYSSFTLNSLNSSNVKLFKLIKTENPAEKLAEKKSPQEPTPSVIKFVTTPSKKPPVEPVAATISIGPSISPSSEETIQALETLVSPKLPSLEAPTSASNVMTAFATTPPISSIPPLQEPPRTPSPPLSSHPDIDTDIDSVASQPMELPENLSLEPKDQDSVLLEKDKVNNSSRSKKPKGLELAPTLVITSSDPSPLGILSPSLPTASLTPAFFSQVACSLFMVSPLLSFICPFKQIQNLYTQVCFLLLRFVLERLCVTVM
Method in brief: as §1

ETV2 = target: T10, ETV2 (Homo sapiens, UniProt O00321 1-342)
T10 sequence: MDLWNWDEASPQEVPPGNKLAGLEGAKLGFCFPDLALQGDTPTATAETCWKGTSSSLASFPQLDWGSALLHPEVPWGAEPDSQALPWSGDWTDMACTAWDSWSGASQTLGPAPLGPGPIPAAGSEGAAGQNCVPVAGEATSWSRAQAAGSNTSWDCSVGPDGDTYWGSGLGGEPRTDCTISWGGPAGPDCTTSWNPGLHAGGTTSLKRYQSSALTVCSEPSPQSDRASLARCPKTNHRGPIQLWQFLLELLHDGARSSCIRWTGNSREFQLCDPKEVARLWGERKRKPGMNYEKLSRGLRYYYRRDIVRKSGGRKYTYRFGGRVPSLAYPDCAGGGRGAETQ
Method in brief: as §1

ELF3 = target: T11, ELF3 (Homo sapiens, UniProt P78545 1-371)
T11 sequence: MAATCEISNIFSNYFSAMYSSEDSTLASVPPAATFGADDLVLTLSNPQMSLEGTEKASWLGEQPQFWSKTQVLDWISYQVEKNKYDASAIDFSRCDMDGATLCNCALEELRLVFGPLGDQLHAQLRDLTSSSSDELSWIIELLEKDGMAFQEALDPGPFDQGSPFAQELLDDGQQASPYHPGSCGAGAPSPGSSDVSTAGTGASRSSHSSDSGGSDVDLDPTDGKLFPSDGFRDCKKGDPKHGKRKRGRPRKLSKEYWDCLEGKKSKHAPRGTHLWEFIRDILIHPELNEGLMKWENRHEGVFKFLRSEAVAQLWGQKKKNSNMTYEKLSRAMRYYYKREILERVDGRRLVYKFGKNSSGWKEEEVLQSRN
Method in brief: as §1

ETV1 = ETV1 (Homo sapiens, UniProt P50549 1-477)
Method in brief: as §1

Sequence of ETV5 (P41161 whole entry): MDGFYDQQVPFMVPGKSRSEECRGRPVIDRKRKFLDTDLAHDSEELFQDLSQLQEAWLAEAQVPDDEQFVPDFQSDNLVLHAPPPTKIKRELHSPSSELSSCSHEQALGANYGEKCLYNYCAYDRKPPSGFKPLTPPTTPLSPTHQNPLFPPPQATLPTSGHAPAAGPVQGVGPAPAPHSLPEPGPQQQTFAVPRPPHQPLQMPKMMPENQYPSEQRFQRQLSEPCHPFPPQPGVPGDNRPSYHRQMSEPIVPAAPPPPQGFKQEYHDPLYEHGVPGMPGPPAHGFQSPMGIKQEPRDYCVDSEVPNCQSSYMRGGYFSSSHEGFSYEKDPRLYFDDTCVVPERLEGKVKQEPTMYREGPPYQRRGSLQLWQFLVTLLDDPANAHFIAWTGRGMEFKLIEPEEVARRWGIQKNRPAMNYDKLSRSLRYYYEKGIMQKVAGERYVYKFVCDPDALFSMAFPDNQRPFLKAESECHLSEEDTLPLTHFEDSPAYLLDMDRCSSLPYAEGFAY
Sequence of ELF1 (P32519 whole entry): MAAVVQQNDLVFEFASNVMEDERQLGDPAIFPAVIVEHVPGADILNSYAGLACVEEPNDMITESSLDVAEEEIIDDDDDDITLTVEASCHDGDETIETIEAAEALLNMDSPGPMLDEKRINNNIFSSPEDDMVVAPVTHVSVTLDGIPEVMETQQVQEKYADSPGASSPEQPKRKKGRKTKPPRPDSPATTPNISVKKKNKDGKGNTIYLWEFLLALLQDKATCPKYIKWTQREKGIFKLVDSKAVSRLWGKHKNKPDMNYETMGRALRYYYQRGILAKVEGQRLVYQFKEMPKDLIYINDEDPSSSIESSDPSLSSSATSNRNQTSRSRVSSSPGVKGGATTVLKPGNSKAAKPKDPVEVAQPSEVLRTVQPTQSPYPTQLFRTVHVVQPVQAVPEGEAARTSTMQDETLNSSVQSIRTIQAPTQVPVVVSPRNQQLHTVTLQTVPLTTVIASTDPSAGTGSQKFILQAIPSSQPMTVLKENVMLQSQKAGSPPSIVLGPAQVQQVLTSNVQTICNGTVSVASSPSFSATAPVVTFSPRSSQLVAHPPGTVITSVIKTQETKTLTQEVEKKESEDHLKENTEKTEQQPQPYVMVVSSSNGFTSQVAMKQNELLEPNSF
Sequence of SPIB (Q01892 whole entry): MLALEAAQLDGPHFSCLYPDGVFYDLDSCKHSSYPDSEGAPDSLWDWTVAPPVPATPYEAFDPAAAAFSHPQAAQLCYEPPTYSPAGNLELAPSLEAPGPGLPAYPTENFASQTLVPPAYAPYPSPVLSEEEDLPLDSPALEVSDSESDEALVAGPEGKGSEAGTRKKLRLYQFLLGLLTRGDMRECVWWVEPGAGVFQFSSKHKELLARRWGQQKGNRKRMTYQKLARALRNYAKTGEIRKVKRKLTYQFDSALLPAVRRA
Sequence of ELF4 (Q99607 whole entry): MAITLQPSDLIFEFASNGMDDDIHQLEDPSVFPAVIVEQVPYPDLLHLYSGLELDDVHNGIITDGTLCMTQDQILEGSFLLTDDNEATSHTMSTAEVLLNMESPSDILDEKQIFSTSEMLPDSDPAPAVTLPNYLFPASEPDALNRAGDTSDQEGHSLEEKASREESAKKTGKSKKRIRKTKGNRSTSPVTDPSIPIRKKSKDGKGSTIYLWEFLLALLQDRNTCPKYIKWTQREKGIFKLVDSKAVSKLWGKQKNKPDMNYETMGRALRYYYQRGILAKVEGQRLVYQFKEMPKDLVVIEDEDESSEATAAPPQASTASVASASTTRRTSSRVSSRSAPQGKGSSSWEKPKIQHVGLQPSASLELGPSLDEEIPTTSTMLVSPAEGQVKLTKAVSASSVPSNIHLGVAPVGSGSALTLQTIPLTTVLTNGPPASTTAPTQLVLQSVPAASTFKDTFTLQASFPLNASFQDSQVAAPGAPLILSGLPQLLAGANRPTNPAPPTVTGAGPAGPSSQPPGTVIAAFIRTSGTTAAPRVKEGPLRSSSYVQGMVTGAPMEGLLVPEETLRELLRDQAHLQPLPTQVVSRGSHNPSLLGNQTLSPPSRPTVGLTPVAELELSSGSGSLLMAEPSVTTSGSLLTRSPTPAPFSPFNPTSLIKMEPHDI
Sequence of ETV1 (P50549 whole entry): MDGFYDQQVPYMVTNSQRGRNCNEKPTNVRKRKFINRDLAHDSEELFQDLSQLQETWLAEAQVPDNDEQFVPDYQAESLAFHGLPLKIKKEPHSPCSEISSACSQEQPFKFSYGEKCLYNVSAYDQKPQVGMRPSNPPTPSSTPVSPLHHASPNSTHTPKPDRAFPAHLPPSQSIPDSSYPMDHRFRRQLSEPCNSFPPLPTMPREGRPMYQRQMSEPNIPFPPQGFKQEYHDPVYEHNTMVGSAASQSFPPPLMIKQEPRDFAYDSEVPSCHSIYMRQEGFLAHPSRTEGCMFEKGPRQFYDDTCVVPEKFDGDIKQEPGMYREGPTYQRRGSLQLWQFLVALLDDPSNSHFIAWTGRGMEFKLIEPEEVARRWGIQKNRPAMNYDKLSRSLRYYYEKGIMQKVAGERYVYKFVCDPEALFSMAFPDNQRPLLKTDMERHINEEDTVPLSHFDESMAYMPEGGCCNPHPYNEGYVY

Row | Sequence | binding signal (FLI1) | binding signal (ELK1) | binding signal (GABPA) | binding signal (ERG) | binding signal (ELF1) | binding signal (EHF) | binding signal (SPI1) | binding signal (SPIB) | binding signal (ELK3) | binding signal (FEV) | binding signal (ETV5) | binding signal (SPIC) | binding signal (ELF4) | binding signal (ELK4) | binding signal (ETV2) | binding signal (ELF3) | binding signal (ETV1)
1 | CCCCGG | 1.19 fold enrichment (6-mer frequency, TF over GST control) | 1.18 fold enrichment (6-mer frequency, TF over GST control) | 1.15 fold enrichment (6-mer frequency, TF over GST control) | 1.3 fold enrichment (6-mer frequency, TF over GST control) | 1.22 fold enrichment (6-mer frequency, TF over GST control) | 1.24 fold enrichment (6-mer frequency, TF over GST control) | 1.16 fold enrichment (6-mer frequency, TF over GST control) | 1.27 fold enrichment (6-mer frequency, TF over GST control) | 1.2 fold enrichment (6-mer frequency, TF over GST control) | 1.38 fold enrichment (6-mer frequency, TF over GST control) | 1.27 fold enrichment (6-mer frequency, TF over GST control) | 1.07 fold enrichment (6-mer frequency, TF over GST control) | 1.2 fold enrichment (6-mer frequency, TF over GST control) | 1.31 fold enrichment (6-mer frequency, TF over GST control) | 1.24 fold enrichment (6-mer frequency, TF over GST control) | 1.09 fold enrichment (6-mer frequency, TF over GST control) | 1.29 fold enrichment (6-mer frequency, TF over GST control)
2 | ACAAAC | 1.15 fold enrichment (6-mer frequency, TF over GST control) | 1.15 fold enrichment (6-mer frequency, TF over GST control) | 1.14 fold enrichment (6-mer frequency, TF over GST control) | 1.16 fold enrichment (6-mer frequency, TF over GST control) | 1.12 fold enrichment (6-mer frequency, TF over GST control) | 1.15 fold enrichment (6-mer frequency, TF over GST control) | 1.11 fold enrichment (6-mer frequency, TF over GST control) | 1.11 fold enrichment (6-mer frequency, TF over GST control) | 1.17 fold enrichment (6-mer frequency, TF over GST control) | 1.15 fold enrichment (6-mer frequency, TF over GST control) | 1.08 fold enrichment (6-mer frequency, TF over GST control) | 1.11 fold enrichment (6-mer frequency, TF over GST control) | 1.12 fold enrichment (6-mer frequency, TF over GST control) | 1.08 fold enrichment (6-mer frequency, TF over GST control) | 1.24 fold enrichment (6-mer frequency, TF over GST control) | 1.12 fold enrichment (6-mer frequency, TF over GST control) | 1.12 fold enrichment (6-mer frequency, TF over GST control)
3 | AACCGG | 1.43 fold enrichment (6-mer frequency, TF over GST control) | 1.58 fold enrichment (6-mer frequency, TF over GST control) | 1.33 fold enrichment (6-mer frequency, TF over GST control) | 1.73 fold enrichment (6-mer frequency, TF over GST control) | 1.46 fold enrichment (6-mer frequency, TF over GST control) | 1.5 fold enrichment (6-mer frequency, TF over GST control) | 1.7 fold enrichment (6-mer frequency, TF over GST control) | 1.64 fold enrichment (6-mer frequency, TF over GST control) | 1.54 fold enrichment (6-mer frequency, TF over GST control) | 2.35 fold enrichment (6-mer frequency, TF over GST control) | 1.53 fold enrichment (6-mer frequency, TF over GST control) | 1.4 fold enrichment (6-mer frequency, TF over GST control) | 1.31 fold enrichment (6-mer frequency, TF over GST control) | 1.26 fold enrichment (6-mer frequency, TF over GST control) | 1.45 fold enrichment (6-mer frequency, TF over GST control) | 1.36 fold enrichment (6-mer frequency, TF over GST control) | 1.69 fold enrichment (6-mer frequency, TF over GST control)
